# Only a selection was taken, and the strongest signals are over-represented in it overall.
# B1: AAL (Agrocybe aegerita), Q6WY08 (protein)
# chain: MQGVNIYNISAGTSVDLAAPVTTGDIVTFFSSALNLNAGAGNPNNTTLNLFAENGAYLLHIAHRLQENVIIFNSRQPDGPWLVEQRVSDVANQFAGIDGKAMVTVFDHGDKYQVVINEKTVIQYTKQISGLTLSLSYNATEETSIFSTVVEAVTYTGLALEHHHHHH
# Legend:
# Experiment in all cases: glycan array binding signal (z-score within array); higher = stronger binding
# Details in all cases: glycan notation: IUPAC condensed, linker removed; mutation: F63H
# [1] = biological target: Gal3S(b1-3)[Fuc(a1-4)]GlcNAc
# Procedure, shortened: (§1)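 The Consortium for Functional Glycomics database supplied 3228 glycan arrays, of which those lacking an available protein sequence were dropped. The binding signal, a within-array Z-score, was averaged across arrays of the same protein sequence and across linkers. Negative scores can be read as non-binding.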
# Gal4S(b1-4)GlcNAc = biological target: Gal4S(b1-4)GlcNAc
# Procedure, shortened: as §1
# GalNAc(b1-3)GlcNAc = biological target: GalNAc(b1-3)GlcNAc
# Procedure, shortened: as §1
# [2] = biological target: Glc(a1-6)Glc(a1-6)Glc(a1-6)Glc
# Procedure, shortened: as §1
# GlcA(b1-6)Gal = biological target: GlcA(b1-6)Gal
# Procedure, shortened: as §1
# [3] = biological target: GlcA3S(b1-3)Gal(b1-4)GlcNAc(b1-2)Man
# Procedure, shortened: as §1
# [4] = biological target: GlcA3S(b1-3)Gal(b1-4)GlcNAc(b1-3)Gal(b1-4)Glc
# Procedure, shortened: as §1
# [5] = biological target: GlcNAc(a1-4)Gal(b1-4)GlcNAc(b1-3)Gal(b1-4)GlcNAc
# Procedure, shortened: as §1
# [6] = biological target: GlcNAc(b1-2)Man(a1-3)[GlcNAc(b1-4)][GlcNAc(b1-2)Man(a1-6)]Man(b1-4)GlcNAc(b1-4)[Fuc(a1-6)]GlcNAc
# Procedure, shortened: as §1
# GlcNAc(b1-3)Gal(b1-4)Glc = biological target: GlcNAc(b1-3)Gal(b1-4)Glc
# Procedure, shortened: as §1
# [7] = biological target: GlcNAc(b1-3)Gal(b1-4)GlcNAc(b1-3)Gal(b1-4)GlcNAc(b1-2)[GlcNAc(b1-3)Gal(b1-4)GlcNAc(b1-3)Gal(b1-4)GlcNAc(b1-6)]Man(a1-6)[GlcNAc(b1-3)Gal(b1-4)GlcNAc(b1-3)Gal(b1-4)GlcNAc(b1-2)Man(a1-3)]Man(b1-4)GlcNAc(b1-4)[Fuc(a1-6)]GlcNAc
# Procedure, shortened: as §1
# [8] = biological target: GlcNAc(b1-3)Gal(b1-4)GlcNAc(b1-3)Gal(b1-4)GlcNAc(b1-3)Gal(b1-4)GlcNAc(b1-2)Man(a1-3)[GlcNAc(b1-3)Gal(b1-4)GlcNAc(b1-3)Gal(b1-4)GlcNAc(b1-3)Gal(b1-4)GlcNAc(b1-2)Man(a1-6)]Man(b1-4)GlcNAc(b1-4)[Fuc(a1-6)]GlcNAc
# Procedure, shortened: as §1
# [9] = biological target: GlcNAc(b1-3)Gal(b1-4)GlcNAc(b1-3)Gal(b1-4)GlcNAc(b1-3)Gal(b1-4)GlcNAc(b1-3)Gal(b1-4)GlcNAc(b1-2)[GlcNAc(b1-3)Gal(b1-4)GlcNAc(b1-3)Gal(b1-4)GlcNAc(b1-3)Gal(b1-4)GlcNAc(b1-3)Gal(b1-4)GlcNAc(b1-6)]Man(a1-6)[GlcNAc(b1-3)Gal(b1-4)GlcNAc(b1-3)Gal(b1-4)GlcNAc(b1-3)Gal(b1-4)GlcNAc(b1-3)Gal(b1-4)GlcNAc(b1-2)Man(a1-3)]Man(b1-4)GlcNAc(b1-4)[Fuc(a1-6)]GlcNAc
# Procedure, shortened: as §1
# [10] = biological target: GlcNAc(b1-3)Gal(b1-4)GlcNAc(b1-3)[GlcNAc(b1-3)Gal(b1-4)GlcNAc(b1-3)]GalNAc
# Procedure, shortened: as §1
# GlcNAc(b1-3)Man = biological target: GlcNAc(b1-3)Man
# Procedure, shortened: as §1
# [11] = biological target: GlcNAc(b1-3)[GlcNAc(b1-4)][GlcNAc(b1-6)]GlcNAc
# Procedure, shortened: as §1
# [12] = biological target: GlcNAc(b1-3)[GlcNAc(b1-6)]GalNAc
# Procedure, shortened: as §1
# Kdn(a2-3)Gal(b1-3)GlcNAc = biological target: Kdn(a2-3)Gal(b1-3)GlcNAc
# Procedure, shortened: as §1
# [13] = biological target: Man(a1-2)Man(a1-2)Man(a1-6)[Man(a1-3)]Man
# Procedure, shortened: as §1
# Man(a1-2)Man(a1-3)Man = biological target: Man(a1-2)Man(a1-3)Man
# Procedure, shortened: as §1
# [14] = biological target: Neu5Ac(a2-3)Gal(b1-3)GalNAc(b1-4)Gal(b1-4)Glc
# Procedure, shortened: as §1
# [15] = biological target: Neu5Ac(a2-3)Gal(b1-3)GlcNAc
# Procedure, shortened: as §1
# [16] = biological target: Neu5Ac(a2-3)Gal(b1-3)[Fuc(a1-4)]GlcNAc(b1-3)Gal(b1-4)[Fuc(a1-3)]GlcNAc
# Procedure, shortened: as §1
# [17] = biological target: Neu5Ac(a2-3)Gal(b1-3)[GlcNAc(b1-6)]GalNAc
# Procedure, shortened: as §1
# [18] = biological target: Neu5Ac(a2-3)Gal(b1-4)GlcNAc(b1-2)[Neu5Ac(a2-3)Gal(b1-4)GlcNAc(b1-4)]Man(a1-3)[GlcNAc(b1-4)][Neu5Ac(a2-3)Gal(b1-4)GlcNAc(b1-4)Man(a1-6)]Man(b1-4)GlcNAc(b1-4)GlcNAc
# Procedure, shortened: as §1
# [19] = biological target: Neu5Ac(a2-3)Gal(b1-4)GlcNAc(b1-2)[Neu5Ac(a2-3)Gal(b1-4)GlcNAc(b1-6)]Man(a1-6)[Neu5Ac(a2-3)Gal(b1-4)GlcNAc(b1-2)Man(a1-3)][GlcNAc(b1-4)]Man(b1-4)GlcNAc(b1-4)GlcNAc
# Procedure, shortened: as §1
# [20] = biological target: Neu5Ac(a2-3)Gal(b1-4)GlcNAc(b1-6)[Gal(b1-3)]GalNAc
# Procedure, shortened: as §1
# [21] = biological target: Neu5Ac(a2-6)Gal(b1-4)GlcNAc(b1-2)Man(a1-3)[GlcNAc(b1-2)Man(a1-6)]Man(b1-4)GlcNAc(b1-4)GlcNAc
# Procedure, shortened: as §1
# [22] = biological target: Neu5Ac(a2-6)Gal(b1-4)GlcNAc(b1-3)Gal(b1-4)GlcNAc(b1-2)Man(a1-3)[Neu5Ac(a2-6)Gal(b1-4)GlcNAc(b1-3)Gal(b1-4)GlcNAc(b1-2)Man(a1-6)]GalNAc
# Procedure, shortened: as §1
# [23] = biological target: Neu5Ac(a2-6)Gal(b1-4)GlcNAc(b1-6)[Gal(b1-3)]GalNAc
# Procedure, shortened: as §1
# Neu5Gc(a2-3)Gal(b1-4)Glc = biological target: Neu5Gc(a2-3)Gal(b1-4)Glc
# Procedure, shortened: as §1
# [24] = biological target: Neu5Gc(a2-3)Gal(b1-4)[Fuc(a1-3)]GlcNAc
# Procedure, shortened: as §1
binder,measurement,setting,value
B1,glycan array binding signal (z-score),[1],-0.366
same,glycan array binding signal (z-score),Gal4S(b1-4)GlcNAc,-0.569
same,glycan array binding signal (z-score),GalNAc(b1-3)GlcNAc,-0.08
same,glycan array binding signal (z-score),[2],-0.408
same,glycan array binding signal (z-score),GlcA(b1-6)Gal,0.43
same,glycan array binding signal (z-score),[3],14.9
same,glycan array binding signal (z-score),[4],12.7
same,glycan array binding signal (z-score),[5],-0.067
same,glycan array binding signal (z-score),[6],-0.109
same,glycan array binding signal (z-score),GlcNAc(b1-3)Gal(b1-4)Glc,1.42
same,glycan array binding signal (z-score),[7],0.909
same,glycan array binding signal (z-score),[8],0.906
same,glycan array binding signal (z-score),[9],0.818
same,glycan array binding signal (z-score),[10],0.58
same,glycan array binding signal (z-score),GlcNAc(b1-3)Man,-0.511
same,glycan array binding signal (z-score),[11],-0.568
same,glycan array binding signal (z-score),[12],-0.374
same,glycan array binding signal (z-score),Kdn(a2-3)Gal(b1-3)GlcNAc,-0.066
same,glycan array binding signal (z-score),[13],-0.576
same,glycan array binding signal (z-score),Man(a1-2)Man(a1-3)Man,-0.172
same,glycan array binding signal (z-score),[14],0.045
same,glycan array binding signal (z-score),[15],-0.26
same,glycan array binding signal (z-score),[16],-0.137
same,glycan array binding signal (z-score),[17],0.214
same,glycan array binding signal (z-score),[18],-0.283
same,glycan array binding signal (z-score),[19],1.54
same,glycan array binding signal (z-score),[20],0.404
same,glycan array binding signal (z-score),[21],-0.73
same,glycan array binding signal (z-score),[22],-0.58
same,glycan array binding signal (z-score),[23],0.137
same,glycan array binding signal (z-score),Neu5Gc(a2-3)Gal(b1-4)Glc,1.34
same,glycan array binding signal (z-score),[24],0.023

# Reference: the supplement of paper PMC8728848
